Inconclusive results are not listed. Calls of active or inactive are those of the source. Calls follow the shape of the dose curve; as a rule, active = well fitted inhibition curve with a large enough effect; inconclusive = small, poorly fitted or top-dose-only effect; inactive = flat fitted curve, though single readings scatter.
Tested on: KB-3-1
Experiment: Cytotoxic Profiling of Annotated Libraries Using Quantitative High-Throughput Screening (AID 1296008); also: nearly all actives have a fitted effect of over 60% in size
Details: Five cell lines viability, CellTiter-Glo ATP luminescence, 48-72 h; max response: active compounds read low
Method in brief: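 Compounds were pin-transferred onto cells and incubated 48 or 72 hr at 37 degree Celsius, 95% humidity. CellTiter-Glo was added, plates sat 10 min at room temperature, then ATP-coupled luminescence was imaged as the viability read-out.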
% is scaled to controls: 0 for no effect and ±100 for the full control effect; potency is read from the fitted curve at half-maximal effect.

**Q.** For c1ccc2sc(SNC3CCCCC3)nc2c1, which max response is on record?
**A.** -2.06% (inactive)

**Q.** With CNc1ccc(C(=O)CC(O)CCC(C)C2OC(=O)CC(O)CC(=O)CC(O)CC(O)CC(O)CC(O)CC3(O)CC(O)C(C(=O)OC)C(CC(O[C@@H]4O[C@H](C)[C@@H](O)[C@H](N)[C@@H]4O)/C=C/C=C/C=C/C=C/C=C/C=C/C=C/C2C)O3)cc1 (some centres undefined) as the compound, how does the max response read?
**A.** -0.469% (inactive)

**Q.** For CCC1(c2ccccc2)C(=O)NC(=O)N(C)C1=O (centres undefined), which max response is on record?
**A.** -7.5% (inactive)

**Q.** With C=C[C@H]1CN2CC[C@H]1C[C@H]2[C@H](OC(=O)OCC)c1ccnc2ccc(OC)cc12 as the compound, how does the max response read?
**A.** 4.99% (inactive)

**Q.** How did the max response turn out when C[C@]12CCC(=O)C=C1C=C[C@@H]1[C@@H]2CC[C@@]2(C)[C@H]1CC[C@@]2(O)CCC(=O)O was run?
**A.** 17.7% (inactive)

**Q.** With CCCC(=O)OC(C(Cl)(Cl)Cl)P(=O)(OC)OC (centres undefined) as the compound, how does the max response read?
**A.** -2.33% (inactive)

**Q.** For O=C(CCl)c1ccc(Oc2ccc(C(=O)CCl)cc2)cc1, which max response is on record?
**A.** 0.148% (inactive)

**Q.** COc1ccc(OC)c([C@@H](O)[C@H](C)N)c1 was tested. Which max response did it give?
**A.** -0.699% (inactive)

**Q.** How did the max response turn out when CC(N)Cc1ccc(O)cc1 (centres undefined) was run?
**A.** -5.37% (inactive)

**Q.** Which max response does the source give for CCC1(C)CC(=O)NC(=O)C1 here?
**A.** 4.64% (inactive)

**Q.** CN1c2ccccc2C(NCCCCCCC(=O)O)c2ccc(Cl)cc2S1(=O)=O (centres undefined) was tested. Which max response did it give?
**A.** -15.2% (inactive)

**Q.** C[C@@H]([C@H](O)c1ccccc1)N(C)C was tested. Which max response did it give?
**A.** 3.96% (inactive)

**Q.** With O=C1CN=C(c2ccccc2)c2cc(Cl)ccc2N1CC1CC1 as the compound, how does the max response read?
**A.** 1.41% (inactive)

**Q.** For O=c1ccc2cc(O[C@@H]3O[C@H](CO)[C@@H](O)[C@H](O)[C@H]3O)c(O)cc2o1, which max response is on record?
**A.** -2.51% (inactive)

**Q.** For CC1(C)S[C@@H]2[C@H](N)C(=O)N2[C@H]1C(=O)O, which max response is on record?
**A.** -11.7% (inactive)

**Q.** How did the max response turn out when CC[N+](C)(CC)CCOC(=O)C(O)(c1ccccc1)c1ccccc1 was run?
**A.** -0.181% (inactive)

**Q.** ClC1=C(Cl)[C@]2(Cl)[C@@H]3[C@H]4C[C@H]([C@@H]5O[C@H]45)[C@@H]3[C@@]1(Cl)C2(Cl)Cl was tested. Which max response did it give?
**A.** -3.16% (inactive)

**Q.** Which max response does the source give for CCN(CC)C(=O)/C(Cl)=C(\C)OP(=O)(OC)OC here?
**A.** -1.44% (inactive)

**Q.** With NCC[C@H](O)C(=O)N[C@@H]1C[C@H](N)[C@@H](O[C@H]2O[C@H](CN)[C@@H](O)[C@H](O)[C@H]2N)[C@H](O[C@@H]2O[C@H](CO)[C@@H](O)[C@H]2O)[C@H]1O as the compound, how does the max response read?
**A.** 11% (inactive)

**Q.** For CCC1C(C)=NN=C(c2ccc(OC)c(OC)c2)c2cc(OC)c(OC)cc21 (centres undefined), which max response is on record?
**A.** 11.4% (inactive)

**Q.** Which max response does the source give for O=C1C=C2C=C[C@@H]3C[C@@]2(O1)[C@H]1CCCCN31 here?
**A.** -12.4% (inactive)

**Q.** For CCOP(=O)(OCC)O/C(=C/Cl)c1ccc(Cl)cc1Cl, which max response is on record?
**A.** 11.5% (inactive)

**Q.** With CC(=O)O[C@H]1C[C@H](O[C@H]2[C@@H](O)C[C@H](O[C@H]3[C@@H](O)C[C@H](O[C@H]4CC[C@@]5(C)[C@H](CC[C@@H]6[C@@H]5C[C@@H](O)[C@]5(C)[C@@H](C7=CC(=O)OC7)CC[C@]65O)C4)O[C@@H]3C)O[C@@H]2C)O[C@H](C)[C@H]1O[C@@H]1O[C@H](CO)[C@@H](O)[C@H](O)[C@H]1O as the compound, how does the Potency read?
**A.** 164 nM (active)

**Q.** How did the max response turn out when CC(C)CCON=O was run?
**A.** 10.4% (inactive)

**Q.** For S=C=S, which max response is on record?
**A.** -1.39% (inactive)

**Q.** With [Cl-].[Cl-].[Hg+2] as the compound, how does the max response read?
**A.** -9.23% (inactive)

**Q.** With COC(=O)[C@@H]1[C@H]2CC[C@@H](C[C@H]1OC(=O)c1ccccc1)N2C as the compound, how does the max response read?
**A.** 0.336% (inactive)

**Q.** For CCC1(c2ccccc2)C(=O)NC(=O)NC1=O, which max response is on record?
**A.** 3.43% (inactive)

**Q.** For C[C@@H](Cc1ccccc1)N(C)C, which max response is on record?
**A.** 9.66% (inactive)

**Q.** With C=CCN(C1=NCCN1)c1c(Cl)cccc1Cl as the compound, how does the max response read?
**A.** 1.74% (inactive)

**Q.** Which max response does the source give for CCC1(CC)C(=O)NC(=O)N(C)C1=O here?
**A.** -2.91% (inactive)

**Q.** How did the max response turn out when CCOC(=O)c1ccccc1C(=O)OCC was run?
**A.** -4.85% (inactive)

**Q.** With CC(=O)O[C@H]1CC[C@@]2(C)C(=CC[C@@H]3[C@@H]2CC[C@]2(C)C(=O)CC[C@@H]32)C1 as the compound, how does the max response read?
**A.** -3.08% (inactive)

**Q.** How did the max response turn out when O=[N+]([O-])c1ccc(F)c([N+](=O)[O-])c1 was run?
**A.** -19.8% (inactive)

From PubChem BioAssay (NCATS)
